Activity calls are given as the source filed them. The rule behind the calls is not given here.

This assay is described as follows: yeast cytosolic pH changes via V-ATPase – S. cerevisiae, pHLuorin, powder set 4, dose response (AID 652071).

As for `CN1CCN(c2ccccc2NC(=O)c2cccc(S(C)(=O)=O)c2)CC1`, the molecule was classed as inactive.
Under `NC(=O)c1cccc(C(=O)Nc2ccccc2N2CCCCC2)c1` stands “inactive”; under `Cc1cncc(C(=O)Nc2ccccc2N2CCCCC2)n1`, “inactive”.
The result for `CN(C)Cc1ccc(C(=O)Nc2ccccc2N2CCN(C)CC2)o1` reads “inactive”; that for `CS(=O)(=O)c1cccc(C(=O)Nc2ccccc2N2CCCCC2)c1`, “inactive”.
Turning to `CC(=O)N1CCN(c2ccccc2NC(=O)c2ccc(Br)o2)CC1`, the outcome was inactive.
The result for `CN1CCN(c2ccccc2NC(=O)c2cc(Cl)ccn2)CC1` reads “inactive”; that for `O=C(Nc1ccccc1N1CCCCC1)c1ccc(-c2ccccc2)o1`, “inactive”.
The result for `O=C(c1occc1-c1ccccc1)N1CCN(c2nc3ccc(F)cc3s2)CC1` reads “inactive”; that for `CC(=O)N1CCN(c2ccccc2NC(=O)c2ccc(C)o2)CC1`, “inactive”; that for `O=C(Nc1ccccc1N1CCCCC1)c1cc(Cl)ccn1`, “inactive”.
The result for `CC(=O)N1CCN(c2ccccc2NC(=O)c2cccc(Br)n2)CC1` reads “inactive”.
Take `CC(=O)N1CCN(c2ccccc2NC(=O)c2cccc(C)n2)CC1`: the molecule was called inactive.
As to `Cc1ccnc(C(=O)Nc2ccccc2N2CCN(C)CC2)c1`, the outcome was inactive.
As to `O=C(Nc1ccccc1N1CCCCC1)c1cccc(C(F)(F)F)c1`, the outcome was inactive.
Under `O=C(Nc1ccccc1N1CCOCC1)c1occc1-c1ccccc1` stands “inactive”; under `CC(=O)N1CCN(c2ccccc2NC(=O)c2ccc(C(C)(C)C)o2)CC1`, “inactive”.
The result for `CN1CCN(c2ccccc2NC(=O)c2ccc(Cl)o2)CC1` reads “inactive”; that for `O=C(Nc1ccccc1N1CCCCC1)c1occc1-c1ccccc1`, “inactive”.

(Values after PubChem BioAssay AID652071 (NMMLSC, 2013).)
